According to PubChem BioAssay AID1259418 (Broad Institute, 2018):
About 840 (25%) of roughly 3,400 compounds were called active. Inconclusive results (about 11%) are left out. These entries were drawn from the full list. Measured potencies and affinities stand elsewhere. Unmarked numbers belong to inactive results.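 How the source made its calls: active means fitted half-maximal concentration of signal decrease at or below twice the sample's top tested concentration; inconclusive means flat curve between -70 and -30 percent, or poor fit; inactive means flat within 30 percent, signal rise, or potency above limit.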

Experiment: T. gondii growth inhibition with IFN-gamma, dose response, cell-based, ME49Luc, HeLa, luciferase, 72 h (AID 1259418)
Conditions: T. gondii ME49Luc in IFN-y HeLa, hits give low values, -100% = high-dose IFN-γ control wells; at 19.5 µM unless noted

| Structure (SMILES) | max activity |
| --- | --- |
| Cc1ccccc1S(=O)(=O)N1CSC[C@@H]1C(=O)NCCc1csc(-c2ccccc2)n1 | -13% [at 0.16 µM] |
| O=C(NCCc1csc(-c2ccccc2)n1)[C@H]1CSCN1S(=O)(=O)c1ccccc1 | 14.6% |
| O=C(NCCc1csc(-c2ccccc2)n1)[C@H]1CSCN1S(=O)(=O)Cc1ccccc1 | 17.7% [at 2.6 µM] |
| O=C(NCCc1csc(-c2ccccc2)n1)[C@H]1CSCN1S(=O)(=O)c1ccc(F)cc1 | 15.5% [at 10 µM] |
| CCc1ccc(S(=O)(=O)N2CSC[C@@H]2C(=O)NCCc2csc(-c3ccccc3)n2)cc1 | -11.2% [at 0.68 µM] |
| CCS(=O)(=O)N1CSC[C@@H]1C(=O)NCCc1csc(-c2ccccc2)n1 | 7.03% [at 5 µM] |
| COc1ccc(-c2nc(N3CCN(c4ccc(C)cc4C)CC3)c3ccccc3n2)cc1 | -12.6% [at 0.16 µM] |
| COc1ccc(CC(=O)Nc2ccc(-c3nc(-c4cc(C)ccc4C)co3)cc2)cc1 | 17.8% [at 0.16 µM] |
| CN1c2ccc(C3=CCCCC3)cc2[C@@H]2[C@@H](CCN2C(=O)C2CCOCC2)[C@H]1CO | 43.9% |
| COc1ccc(NC(=O)N2CC[C@@H]3[C@H]2c2cc(C4=CCCCC4)ccc2N(C)[C@H]3CO)cc1 | 18.9% [at 0.3 µM] |
| Cc1ccc(-c2coc(-c3ccc(NC(=O)C(C)C)cc3)n2)cc1 | 38.3% |
| COc1ccc(C)cc1NC(=O)Nc1ccc(-c2nc(-c3cc(C)ccc3C)co2)cc1 | 9.85% [at 0.35 µM] |
| Cc1cc(C)c2c(=O)n(Cc3nc(-c4cccc(Cl)c4)oc3C)c(=O)n(-c3ccccc3)c2n1 | -9.3% [at 0.16 µM] |
| COc1ccccc1CNC(=O)CC1N=C2c3ccccc3N=C(SCc3ccccc3F)N2C1=O (centres undefined) | 21.2% [at 1.35 µM] |
| O=C(Cc1cccc(F)c1)Nc1ccc2c(c1)CCC(=O)N2 | -7.77% |
| O=C(C[C@@H]1CC[C@@H]2[C@H](COC[C@@H](O)CN2C(=O)Nc2cc(Cl)cc(Cl)c2)O1)N1CCOCC1 | 20.4% |
| COCCO[C@H]1CCN(Cc2c(C)noc2C)[C@H]1Cc1ccccc1 | 11.4% |
| Cc1ccc(-c2coc(-c3ccc(NC(=O)Cc4cccs4)cc3)n2)c(C)c1 | 116% |
| COc1cc(OC)cc(C(=O)Nc2ccc(-c3nc(-c4ccccc4)co3)cc2)c1 | -34% [at 1.35 µM] |
| O=S(=O)(c1cccc(F)c1)N1CC[C@@H]2[C@H]1c1cc(C#Cc3ccccc3F)ccc1N[C@@H]2CO | 6.78% [at 0.3 µM] |
| Cc1ccc(S(=O)(=O)N2CC[C@@H]3[C@@H](CO)Nc4ccc(-c5cccc(C(=O)N(C)C)c5)cc4[C@@H]32)cc1 | 30.1% [at 10 µM] |
| COc1ccccc1-c1ccc2c(c1)[C@H]1[C@H](CCN1S(=O)(=O)c1ccc(C)cc1)[C@@H](CO)N2 | 38.9% |

| Structure (SMILES) | max activity |
| --- | --- |
| COc1ccccc1-c1ccc2c(c1)[C@@H]1[C@@H](CCN1S(=O)(=O)c1ccc(C)cc1)[C@H](CO)N2 | 39.6% [at 5 µM] |
| Cc1ccc(S(=O)(=O)N2CC[C@@H]3[C@H](CO)Nc4ccc(-c5cccc(C(=O)N(C)C)c5)cc4[C@@H]32)cc1 | 26.4% [at 5 µM] |
| O=C(c1ccc2c(c1)OCO2)N1CC[C@@H]2[C@H]1c1cc(C#Cc3ccccc3)ccc1N[C@@H]2CO | 33.7% [at 10 µM] |
| N#Cc1cccc(-c2ccc3c(c2)[C@H]2[C@H](CCN2C(=O)c2ccccc2F)[C@@H](CO)N3)c1 | 16.6% [at 10 µM] |
| Clc1ccc(-c2nc(N3CCCc4ccccc43)c3ccccc3n2)cc1 | 10.7% [at 0.35 µM] |
| Cc1nc(-c2cc(S(=O)(=O)N3CCCCC3C)c(C)s2)sc1C (centres undefined) | -14.7% [at 5 µM] |
| Cc1nc(-c2ccc(F)cc2)sc1-c1ccc(SCc2cccc(C(F)(F)F)c2)nn1 | -7.18% [at 0.16 µM] |
| Cc1cccc(-c2nc(Cn3nnc(-c4nc(-c5ccc(Cl)c(F)c5)no4)c3C)c(C)o2)c1 | 6.89% |
| COc1ccc2c(c1)NC1(CCN(C(=O)Cc3cccs3)CC1)c1cccn1-2 | -16.4% [at 10 µM] |
| COc1cccc(-c2nc3c(s2)CN(S(=O)(=O)c2ccc(Cl)cc2)CC3)c1 | -9.55% [at 0.16 µM] |
| Cc1ccc(C)c(-c2coc(-c3ccc(NC(=O)c4sccc4C)cc3)n2)c1 | 16.8% [at 10 µM] |
| Cc1nc(CCNC(=O)[C@H]2CCCN2C(=O)c2ccccc2Cl)cs1 | 13.6% [at 0.35 µM] |
| Cc1oc(-c2cccc(Cl)c2)nc1Cn1nnc(-c2nc(-c3ccc(F)cc3)no2)c1C | -12.5% [at 0.16 µM] |
| CCOc1ccc(-c2nc(CN3CCN(C(=O)Nc4ccccc4OCC)CC3)c(C)o2)cc1 | 16% |
| COc1ccc(OC)c(NC(=O)N2CCN(Cc3nc(-c4cccc(Cl)c4)oc3C)CC2)c1 | 24.8% [at 5 µM] |
| CCOc1ccc(NC(=O)N2CCN(Cc3nc(-c4ccc(C)cc4)oc3C)CC2)cc1 | 18.7% [at 2.6 µM] |
| CCOc1ccc(-c2nc(CN3CCN(C(=O)Nc4ccccc4CC)CC3)c(C)o2)cc1 | 11.7% [at 2.6 µM] |
| CCOc1ccc(NC(=O)N2CCN(Cc3nc(-c4ccc(OCC)cc4)oc3C)CC2)cc1 | 8.47% [at 5 µM] |
| CCOc1ccc(-c2nc(CN3CCN(C(=O)Nc4ccc(CC)cc4)CC3)c(C)o2)cc1 | 8.87% [at 1.35 µM] |
| CCOc1ccc(-c2nc(CN3CCN(C(=O)Nc4ccc(C)cc4)CC3)c(C)o2)cc1 | -22.9% |
| CCOc1ccc(-c2nc(CN3CCN(C(=O)Nc4cc(C)cc(C)c4)CC3)c(C)o2)cc1 | -7.26% [at 0.16 µM] |
| Cc1ccc(NC(=O)COc2nc(C)nc3ccccc23)c(Br)c1 | 23.6% |
